Experimental data as given in PubChem BioAssay (NCATS).
Results filed as inconclusive are left out. Where a call stands in place of a potency, no number is given. Unmarked numbers belong to inactive results. Active and inactive are the calls of the source. Calls come from the whole dose curve; as a rule, active = well fitted inhibition curve with a large enough effect; inconclusive = small, poorly fitted or top-dose-only effect; inactive = no such curve, though single readings can be large or run the other way.

What was measured:
[1] = system: Zika virus NS2B-NS3 protease (unlinked complex); experiment: Primary screen GU Rhodamine qHTS for Zika virus inhibitors: Unlinked NS2B-NS3 protease assay (AID 1347159); note: nearly all actives have a fitted effect of over 60% in size
Method in brief: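 Buffer 10 mM Tris-HCl pH 8.0, 0.01% Tween 20. Unlinked protease 25 nM; compound preincubation 15 min, RT, protected from light. Substrate Rhod110, 1.5 microM; ~15% conversion in 15 min.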

[2] = system: Zika virus NS2B-NS3 protease (linked construct); experiment: Primary screen NINDS Rhodamine qHTS for Zika virus inhibitors (AID 1347160); note: nearly all actives have a fitted effect of over 55% in size
Method in brief: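 Aprotinin served as in-plate control. Conditions: 25 nM linked NS2B-NS3, pH 8.0 Tris buffer, titrated compounds, 15 min preincubation and 15 min reaction with 1.5 microM Rhod110 substrate at room temperature.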
Potency is the fitted concentration of half-maximal effect.

SMILES	Potency [1]	Potency [2]	activity change, negative = inhibition [1]
C=C1CC23CC1CCC2C12OC(=O)C(C)(C(O)CC1O)C2C3C(=O)O (configuration not stated)	inactive	inactive	–
Cc1nc2cc(-c3cc(F)cc(C#N)c3)ccc2s1	inactive	inactive	–
COC(O)(CC(C)C)C1Oc2cc(C)[nH]c(=O)c2O1 (configuration not stated)	inactive	inactive	–
CC/C=C/C=C/C1(C)OC(CC(CO)OC)=CC1=O (configuration not stated)	inactive	inactive	–
C=C1CC2C3(C)C=CC(=O)OC(C)(C)C3CC(OC(C)=O)C2(C)C2C(=O)OC(C)C(=O)C12C (configuration not stated)	inactive	inactive	–
O=C(NC/C=C/CN1CCN(c2cccc(Cl)c2Cl)CC1)c1ccc(-c2ccccn2)cc1	inactive	inactive	–
CC1(C)CC[C@]2(C(=O)O[C@@H]3O[C@H](CO)[C@@H](O)[C@H](O)[C@H]3O)CC[C@]3(C)C(=CCC4[C@@]5(C)C[C@H](O)[C@H](O[C@@H]6O[C@H](C(=O)O)[C@@H](O)[C@H](O)[C@H]6O)[C@@](C)(CO)C5CC[C@]43C)C2C1 (some centres not stated)	–	inactive	21.5% [at 19.1 µM]
CC1=CCC(O)C2(C)CCC3C(C)C(=O)OC3C12 (configuration not stated)	inactive	inactive	–
CCC(C)/C=C(C)/C=C/C(=O)C1CCC(O)C(C)(O)C1=O (configuration not stated)	17.8 µM (active)	25.1 µM (active)	–
CC1=COC(OC2OC(CO)C(O)C(O)C2O)C2C(CO)CC(OC(=O)/C=C/c3ccc(O)cc3)C12 (configuration not stated)	inactive	inactive	–
C/C=C1/C[N+](C)([O-])C2Cc3c([nH]c4ccccc34)C(=O)CC1C2C(=O)OC (configuration not stated)	inactive	inactive	–
CNc1nc(Nc2cn(C(C)(C)C#N)nc2C)ncc1C(F)(F)F	inactive	inactive	–
NC(N)=NCCC[C@H](NC(=O)c1sccc1NS(=O)(=O)c1cccc2nsnc12)C(=O)O	inactive	inactive	–
COc1cc(CO)ccc1O[C@@H]1O[C@H](CO)[C@@H](O)[C@H](O)[C@H]1O	inactive	inactive	–
CCC(C)C(=O)O[C@H]1[C@@H](O[C@H]2O[C@H](CO)[C@@H](O)[C@H](O)[C@H]2O)O[C@H](CO)[C@@H](O)[C@@H]1O (some centres not stated)	inactive	inactive	–
C[C@]12CCC[C@](C)(C(=O)O)C1CCC13CC(CO)C(CCC12)C3 (some centres not stated)	inactive	inactive	–

SMILES	Potency [1]	Potency [2]	activity change, negative = inhibition [1]
CNc1nc(C)nc(N[C@H]2CCC[C@@H](C(=O)NCc3ccc(C#N)cc3C(F)(F)F)C2)n1	inactive	inactive	–
O=C(c1c2ccccc2cc2ccccc12)N1CCC(N2CCC[C@@H](C(=O)N3CCOCC3)C2)CC1	inactive	inactive	–
COc1ccc(NC(=O)c2ccc(-c3ccc(C(N)=O)cc3C)cc2)cc1N1CCN(C)CC1	inactive	inactive	–
C=C1CCc2occ(C)c2[C@H]2[C@H]1[C@@]13O[C@@]1(C[C@@H](C)[C@H]3OC(C)=O)[C@H]1O[C@@]21C	inactive	inactive	–
Nc1ccc(-n2nc(C(F)(F)F)cc2C(F)(F)F)cc1	inactive	inactive	–
COc1cc(C)c(C(=O)O[C@@H]2[C@H](O)[C@@H](CO)O[C@H]2n2ccc(=O)[nH]c2=O)c(OC)c1	inactive	inactive	–
CC1=CC(=O)[C@]2(O[C@@H]3O[C@@H](C)[C@H](O)[C@@H](O)[C@H]3O)C=CO[C@@H](O[C@@H]3O[C@H](CO)[C@@H](O)[C@H](O)[C@H]3O)[C@H]12	inactive	inactive	–
On1ncc(C2CCNCC2)c1-c1cccc(-c2ccccc2)c1	inactive	inactive	–
CC(=O)N[C@H](Cc1c[nH]c2ccccc12)C(=O)OCc1cc(C(F)(F)F)cc(C(F)(F)F)c1	inactive	inactive	–
CCCN1CCC[C@@H](c2cccc(S(C)(=O)=O)c2)C1	inactive	inactive	–
C=CC(C)(CC/C=C(\C)C(=O)OC[C@H]1O[C@@H](OC(C)(C=C)CC/C=C(\C)C(=O)O[C@H]2[C@H](O)[C@@H](O)[C@H](OC(C)(C=C)CC/C=C(\C)C(=O)O)O[C@@H]2CO)[C@H](O)[C@@H](O)[C@@H]1O)O[C@@H]1O[C@H](CO)[C@@H](O)[C@H](O)[C@H]1O (some centres not stated)	inactive	inactive	–
CC1(C)C[C@H](O)C[C@@]2(C)[C@H]1[C@H](O)C=C1COC(=O)[C@@]12O	inactive	inactive	–
COc1ccnc2[nH]cc(C(=O)C(=O)N3CCN(C(=O)c4ccccc4)CC3C)c12 (configuration not stated)	inactive	inactive	–
Cc1ccc(-c2c(-c3nn(C)c4ncnc(N5CC[C@H](N6CCCCC6)C5)c34)cnn2C)cc1	inactive	inactive	–
COC(=O)C1=COC(OC2OC(CO)C(O)C(O)C2O)C2C(C)CC(=O)C12O (configuration not stated)	inactive	inactive	–
